Test [1] deals with Zika virus NS2B-NS3 protease. In words: Primary screen GU AMC qHTS for Zika virus inhibitors (AID 1347154). Further: nearly all actives have a fitted effect of over 70% in size. An outline of the steps: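 Unlinked Zika NS2B hydrophilic domain/NS3 protease domain noncovalent complex (25 nM final) in 10 mM Tris-HCl pH 8.0, 0.01% Tween 20, with AMC peptide substrate. Fluorescence (ex 340, em 450 nm) change over 15 min, room temperature; percent inhibition fitted to 4-parameter Hill equation.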
(In general: Quantitative high-throughput screening tests each substance at several concentrations.)

For test [2], the target named is N-terminal Xaa-Pro-Lys N-methyltransferase 1 (Homo sapiens) (UniProt Q9BV86). In words: Confirmatory qHTS for Inhibitors of N-terminal methyltransferase 1 (NTMT1): MTaseGlo Assay (AID 1645874).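 Further: luminescence from SAH made as NTMT1 methylates SPKRIA peptide using SAM; nearly all actives have a fitted effect of over 65% in size.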 An outline of the steps:
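Inhibition was derived from luminescence after SAH-to-ATP conversion, scaled between no-enzyme and DMSO wells, then fitted by 4-parameter Hill. Conditions: 125 nM NTMT1, 100 uM SAM, 1 uM SPKRIA, 30 min RT.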

Test [3] is described as follows: Primary qHTS for inhibitors of nuclear receptor binding SET domain protein 2 (NSD2) in an isogenic RCH-ACV NSD2 p.E1099K mutant (9B) (AID 1645876). Further: potency means the concentration at half of the fitted maximal effect; nearly all actives have a fitted effect of over 70% in size.
Test [4] is described as follows: Primary qHTS for inhibitors of nuclear receptor binding SET domain protein 2 (NSD2) in an RCH-ACV wild type WT cells (2C) (AID 1645877). Further: potency means the concentration at half of the fitted maximal effect; nearly all actives have a fitted effect of over 70% in size.
Test [5] addresses Glutathione peroxidase 1 (Homo sapiens) (UniProt P07203). In words: Primary qHTS Assay for Inhibitors of Recombinant Selenoprotein Glutathione Peroxidase 1 (GPX1) (AID 1845191). Further: on the % scale 0 is the no-effect control and ±100 the full control effect; nearly all actives have a fitted effect of over 65% in size. The method, boiled down: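 GPX1 10 nM, GR 100 nM, GSH 1 mM, NADPH 0.5 mM, CHP 0.5 mM (final). 30-min cpd preincubation, RT. Ex340/Em450 read t=0, t=15 min.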
Test [6] addresses Phospholipid hydroperoxide glutathione peroxidase GPX4 (Homo sapiens) (UniProt P36969). In words: Primary qHTS Assay for Inhibitors of Recombinant Selenoprotein Glutathione Peroxidase 4 (GPX4) (AID 1845192). Further: on the % scale 0 is the no-effect control and ±100 the full control effect; nearly all actives have a fitted effect of over 65% in size. Conditions: outcome: dose series up to 50 µM unless noted. An outline of the steps:
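qHTS, GR-coupled: GPX4 200 nM + cpd 30 min RT → GSH 1 mM, NADPH 0.5 mM, GR 100 nM → CHP 0.5 mM start; fluor 340/450 at t0 and t15 min; no-enzyme wells as control.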

The nature of test [7]: qHTS drug screen for cell cycle checkpoint inhibitors in PARPi-resistant BRCA-mutant ovarian cancer cell lines. (AID 1963452; calls by dose curve). Particulars: PEO1/OlaR viability, CellTiter-Glo luminescence, 96 h, stronger effect = lower value. An outline of the steps: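 PEO1, PEO4 and PEO1/OlaR ovarian cancer cells, 600 per well, exposed 96 h at 37C to a dilution series. Viability read by CellTiter-Glo luminescence, normalized to DMSO and empty wells; activity summarized as Z-AUC.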

Test [8] has as its target Cytochrome P450 1A2 (Homo sapiens) (UniProt P05177). The experiment in a line: p450-cyp1a2 (AID 410; calls by dose curve). The method, boiled down:
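Luminescent demethylation readout: Luciferin-ME (100uM, equal to Km) turned over by 20nM CYP1A2 for 60 min at room temperature after NADPH regeneration addition, following 10 min compound preincubation. Normalization used 57 uM furafylline as full inhibition.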

In test [9] the target is Glucocorticoid receptor (Homo sapiens) (UniProt P04150). The experiment in a line: GR-GFP Redistribution (AID 450;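 active means compounds whose dose series gives a full or clear partial fitted curve of increased nuclear translocation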; further: potency means the concentration at half of the fitted maximal effect). Particulars: U2OS GR-GFP nuclear translocation, laser cytometry, 2 h.
Glucocorticoid receptor (Homo sapiens), sequence (P04150 whole entry, looked up, the tested form may be a part): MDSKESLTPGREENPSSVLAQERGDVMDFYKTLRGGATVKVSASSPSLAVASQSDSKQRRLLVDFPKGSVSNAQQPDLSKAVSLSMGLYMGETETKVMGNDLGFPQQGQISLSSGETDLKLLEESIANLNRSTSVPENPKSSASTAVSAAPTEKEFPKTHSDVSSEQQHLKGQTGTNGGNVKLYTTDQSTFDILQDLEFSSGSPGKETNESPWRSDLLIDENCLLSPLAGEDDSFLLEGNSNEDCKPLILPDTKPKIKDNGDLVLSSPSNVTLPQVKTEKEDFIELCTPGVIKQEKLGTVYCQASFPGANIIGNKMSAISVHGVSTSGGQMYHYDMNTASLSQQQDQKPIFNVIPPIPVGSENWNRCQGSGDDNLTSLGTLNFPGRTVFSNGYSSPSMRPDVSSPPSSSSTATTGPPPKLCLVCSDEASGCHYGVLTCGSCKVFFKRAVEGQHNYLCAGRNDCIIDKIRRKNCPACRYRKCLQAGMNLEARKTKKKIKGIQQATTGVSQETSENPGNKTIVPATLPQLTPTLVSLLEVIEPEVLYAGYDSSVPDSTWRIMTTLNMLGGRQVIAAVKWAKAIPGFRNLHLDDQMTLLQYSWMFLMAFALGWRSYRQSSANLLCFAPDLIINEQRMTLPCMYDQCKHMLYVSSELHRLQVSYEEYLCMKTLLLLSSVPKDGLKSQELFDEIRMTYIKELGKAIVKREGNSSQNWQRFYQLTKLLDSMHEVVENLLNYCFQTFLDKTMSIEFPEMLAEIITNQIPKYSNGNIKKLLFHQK
Test [10] shares this target. In words: GR-EFC Redistribution (AID 451; calls by dose curve; further: potency means the concentration at half of the fitted maximal effect). Conditions: CHO-K1 GR-EFC translocation, beta-gal luminescence, 2 h. The method, boiled down: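 CHO-K1 cells stably expressing nuclear-localized β-gal enzyme acceptor and GR fused C-terminally to the enzyme donor fragment; ligand-driven nuclear translocation restores β-gal by complementation. Compounds titrated up to 46 uM final, 2 h at 37 °C; luminescence read.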

Test [11] concerns the target Mitogen-activated protein kinase 10 (Mus musculus) (UniProt Q61831). In words: JNK3 AlphaScreen Assay (AID 530; active means well fitted curve in either direction with a large enough effect, not every such curve was filed as active;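 further: kinase came from lysate of stimulated human HepG2 cells; signal reports phosphorylation of biotinylated GST-cJun 1-79 at Ser73 with 10 µM ATP; on the % scale 0 is the no-effect control and ±100 the full control effect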). The method, boiled down: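 Phosphorylation of biotinylated GST-cJun(1-79) at Ser73 is measured by AlphaScreen proximity luminescence. Enzyme is JNK3 in HepG2 lysates activated with interleukin-1beta and tumor necrosis factor alpha; ATP is 10 uM final.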
A general note: In Alpha technology, singlet oxygen from a donor bead excites a nearby acceptor bead.

The target of test [12] is 3',5'-cyclic-AMP phosphodiesterase 4B (Homo sapiens) (UniProt Q07343). In words: qHTS Assay for Inhibitors of PDE-IV (AID 607; active means well fitted activation curve with a large enough effect in the main read-out, with a control signal flat, not every such curve was filed as active; further: % of control where 0% means no effect). The method, boiled down: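 HEK293 ACTOne cells with CNG channel (1000/well), endogenous PDE4; membrane potential dye, compounds up to 22.9 uM final. Fluorescence Ex 535/Em 590; RO 20-1724 (100 uM final) as reference.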
3',5'-cyclic-AMP phosphodiesterase 4B (Homo sapiens), sequence (Q07343 whole entry, looked up): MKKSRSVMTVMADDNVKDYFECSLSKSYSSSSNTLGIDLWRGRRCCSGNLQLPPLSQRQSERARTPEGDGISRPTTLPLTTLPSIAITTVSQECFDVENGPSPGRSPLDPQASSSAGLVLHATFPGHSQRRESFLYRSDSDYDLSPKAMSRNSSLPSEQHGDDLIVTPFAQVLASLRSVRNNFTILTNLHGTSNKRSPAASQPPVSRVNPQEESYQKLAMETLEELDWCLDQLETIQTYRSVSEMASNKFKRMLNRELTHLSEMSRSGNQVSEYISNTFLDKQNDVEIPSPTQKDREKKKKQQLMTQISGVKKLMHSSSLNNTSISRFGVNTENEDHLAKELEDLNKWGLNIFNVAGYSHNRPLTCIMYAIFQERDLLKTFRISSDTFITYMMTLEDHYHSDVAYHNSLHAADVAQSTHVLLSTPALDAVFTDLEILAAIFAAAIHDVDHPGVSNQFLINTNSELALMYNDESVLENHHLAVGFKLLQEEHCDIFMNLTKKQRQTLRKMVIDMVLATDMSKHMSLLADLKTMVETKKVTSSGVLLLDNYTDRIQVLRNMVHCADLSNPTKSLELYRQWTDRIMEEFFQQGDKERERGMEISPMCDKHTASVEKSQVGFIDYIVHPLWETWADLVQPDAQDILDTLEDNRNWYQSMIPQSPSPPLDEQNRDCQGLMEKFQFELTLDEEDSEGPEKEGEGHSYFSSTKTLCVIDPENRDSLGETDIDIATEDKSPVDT
Test [13] in a line: qHTS Assay for Lipid Storage Modulators (AID 1519; calls by dose curve). Particulars: Drosophila S3 cells, BODIPY lipid droplet/cell ratio, laser cytometry, cells loaded with oleic acid. The method, boiled down: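 Cells seeded at 5,000 per well were treated with compounds over a concentration series and loaded with oleic acid (400 uM, as added). Lipid droplet fluorescence (488 nm excitation, 500-530 nm channel) was read by laser-scanning cytometry and normalized to 20 uM Triacsin C.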

The target of test [14] is Cytochrome P450 2C9 (Homo sapiens) (UniProt P11712). The experiment in a line: qHTS Assay for Inhibitors and Substrates of Cytochrome P450 2C9 (AID 883). Further: potency means the concentration at half of the fitted maximal effect; nearly all actives have a fitted effect of over 60% in size. An outline of the steps: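 CYP2C9 deoxyluciferin hydroxylation, 37C, 60 min with NADPH regeneration; 10nM enzyme, 100uM Luciferin-H (KM). Glo detection reagent stopped reaction; luminescence normalized to sulphaphenazole (57uM) full inhibition.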
Cytochrome P450 2C9 (Homo sapiens), sequence (P11712 whole entry, looked up): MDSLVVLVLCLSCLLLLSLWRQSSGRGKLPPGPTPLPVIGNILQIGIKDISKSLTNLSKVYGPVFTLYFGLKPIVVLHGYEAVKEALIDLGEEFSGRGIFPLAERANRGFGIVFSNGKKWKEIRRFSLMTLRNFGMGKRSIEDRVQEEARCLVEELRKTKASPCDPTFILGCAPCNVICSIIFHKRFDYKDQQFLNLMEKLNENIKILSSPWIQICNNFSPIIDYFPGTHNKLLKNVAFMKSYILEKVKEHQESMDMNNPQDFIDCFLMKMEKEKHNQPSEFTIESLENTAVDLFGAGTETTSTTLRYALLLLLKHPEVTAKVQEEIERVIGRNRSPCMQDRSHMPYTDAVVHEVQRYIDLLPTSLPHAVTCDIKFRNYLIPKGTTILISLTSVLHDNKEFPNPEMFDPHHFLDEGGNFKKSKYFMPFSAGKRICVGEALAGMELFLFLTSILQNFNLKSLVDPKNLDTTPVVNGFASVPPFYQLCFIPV

Test [15] deals with Cytochrome P450 2C19 (Homo sapiens) (UniProt P33261). In words: qHTS Assay for Inhibitors and Substrates of Cytochrome P450 2C19 (AID 899). Further: potency means the concentration at half of the fitted maximal effect; nearly all actives have a fitted effect of over 60% in size. An outline of the steps: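 In 50mM KPO4, the reaction held 5nM enzyme and KM-level (10uM) Luciferin-H EGE; it ran 60 min at 37C after NADPH regeneration and a 10 min compound preincubation. Luminescence values were scaled to 57uM ketoconazole as complete inhibition.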

Test [16] addresses DNA dC->dU-editing enzyme APOBEC-3G (Homo sapiens) (UniProt Q9HC16). In words: qHTS for inhibitors of Vif-A3G interactions: Validation (AID 588379). Further: 0% is about no effect. An outline of the steps: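 Yellow fluorescence (Ex 488, Em 500-530) of Vif-coexpressing HeLa A3G-eYFP cells, scanned by Acumen cytometer, reports blocked A3G degradation. Cells plated at 700/well overnight at 37 deg C before compound addition, then a further overnight compound incubation at 37 deg C.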

The nature of test [17]: AP1 Signaling Pathway (AID 357; active means well fitted curve in either direction with a large enough effect, not every such curve was filed as active;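 further: ME-180 reporter cells stimulated with EGF at its EC50 level; on the % scale 0 is the no-effect control and ±100 the full control effect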). Conditions: ME-180 AP-1-bla reporter, EGF-induced, beta-lactamase ratio, 5 h; at 17.2 µM (top of the series). The method, boiled down:
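A ratiometric CCF4 readout (405 nm excitation; 460 and 530 nm emission) quantified AP-1-driven beta-lactamase in ME-180 cells after 5 h with compound and EC50 EGF; AC50 values were derived for activators and inhibitors.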

Test [18] in a line: NFAT Signaling Pathway (AID 444; active means well fitted curve in either direction with a large enough effect, not every such curve was filed as active;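 further: carbachol stimulus at about its EC50 of 1 µM final; on the % scale 0 is the no-effect control and ±100 the full control effect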). Conditions: Jurkat NFAT-bla M1, carbachol, beta-lactamase ratio, 5 h; at 17.2 µM (top of the series). The method, boiled down: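 Jurkat cells carrying an NFAT-driven β-lactamase reporter and co-transfected muscarinic M1 receptor were treated with compound plus carbachol (1 uM final, an EC50 level) for 5 h at 37 °C. CCF4 loading followed for 1 h at RT; 460/530 nm ratio gave %activity.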

Test [19] is described as follows: Stat Signaling Pathway (AID 446; active means well fitted curve in either direction with a large enough effect, not every such curve was filed as active;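 further: ME-180 cervical cancer cells given 40 pM IL-6 alongside compound; SIE-controlled beta-lactamase reporter measured as 460/530 nm FRET emission ratio; on the % scale 0 is the no-effect control and ±100 the full control effect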). Particulars: ME-180 (cervical carcinoma) SIE beta-lactamase reporter, IL-6 stimulated, 5 h; at 17.2 µM (top of the series). The method, boiled down:
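Normalization used AC90 stimulation (300 pM IL-6) and AC90 inhibition (125 nM pan-JAK inhibitor at 40 pM IL-6). The underlying signal is SIE-driven beta-lactamase in ME-180 cells after 5 h IL-6 exposure with compound.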

Test [20] concerns the target Cytochrome P450 2D6 (Homo sapiens) (UniProt P10635). In words: qHTS Assay for Inhibitors and Substrates of Cytochrome P450 2D6 (AID 891). Further: potency means the concentration at half of the fitted maximal effect; nearly all actives have a fitted effect of over 60% in size. The method, boiled down: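 Luminescent read-out of luciferin formed by 5 nM human CYP2D6 demethylating 30 uM Luciferin-ME EGE (Km level) over 60 min at room temperature after NADPH regeneration addition. Data normalized to full inhibition by 1.43 uM quinidine.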

Test [21] has as its target Ubiquitin carboxyl-terminal hydrolase 1 (Homo sapiens) (UniProt O94782). The experiment in a line: Inhibitors of USP1/UAF1: Pilot qHTS (AID 504865).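 Further: rhodamine fluorescence freed from ubiquitin-rhodamine substrate followed over time; top concentration of the series differs between compounds; on the % scale 0 is the no-effect control and ±100 the full control effect; nearly all actives have a fitted effect of over 35% in size.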 An outline of the steps: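 Enzyme-free wells gave the negative control, while test wells held 1nM USP1/UAF1 preincubated with compound for 15 min at room temperature. Ub-Rho at 150nM final started the reaction, and fluorescence at 480/540 nm was recorded kinetically.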

The mark [22] stands for this setting: measured here: cell count channel max response.
Where [23] appears, read: measured here: lipid channel max response.

Where “and” joins values, the source holds several entries; their conditions need not be identical. Identical values can stand only once. Results filed as inconclusive are left out. Calls of active or inactive are those of the source. Unless noted, the call rests on the fitted dose curve; in most records, active means well fitted curve in the direction sought with a large enough effect; inconclusive means small, poorly fitted or top-dose-only effect, or another doubt; inactive means no such curve, though single readings can be large; an effect the other way counts as inactive or inconclusive.

Cytochrome P450 1A2 (Homo sapiens), sequence (P05177 whole entry, looked up): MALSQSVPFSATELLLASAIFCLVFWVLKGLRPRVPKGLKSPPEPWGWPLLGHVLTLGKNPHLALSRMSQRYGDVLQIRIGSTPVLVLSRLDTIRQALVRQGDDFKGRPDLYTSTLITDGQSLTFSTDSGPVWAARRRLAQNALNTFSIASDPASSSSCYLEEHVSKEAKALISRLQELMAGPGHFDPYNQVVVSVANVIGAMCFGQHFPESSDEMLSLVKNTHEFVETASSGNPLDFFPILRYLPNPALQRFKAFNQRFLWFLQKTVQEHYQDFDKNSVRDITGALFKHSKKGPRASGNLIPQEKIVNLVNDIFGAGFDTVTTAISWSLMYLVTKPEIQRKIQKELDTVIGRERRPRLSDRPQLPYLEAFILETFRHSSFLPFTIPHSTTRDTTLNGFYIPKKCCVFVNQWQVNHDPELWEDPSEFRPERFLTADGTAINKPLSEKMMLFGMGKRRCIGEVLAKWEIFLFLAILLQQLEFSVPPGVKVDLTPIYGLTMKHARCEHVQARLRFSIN
Ubiquitin carboxyl-terminal hydrolase 1 (Homo sapiens), sequence (O94782 whole entry, looked up): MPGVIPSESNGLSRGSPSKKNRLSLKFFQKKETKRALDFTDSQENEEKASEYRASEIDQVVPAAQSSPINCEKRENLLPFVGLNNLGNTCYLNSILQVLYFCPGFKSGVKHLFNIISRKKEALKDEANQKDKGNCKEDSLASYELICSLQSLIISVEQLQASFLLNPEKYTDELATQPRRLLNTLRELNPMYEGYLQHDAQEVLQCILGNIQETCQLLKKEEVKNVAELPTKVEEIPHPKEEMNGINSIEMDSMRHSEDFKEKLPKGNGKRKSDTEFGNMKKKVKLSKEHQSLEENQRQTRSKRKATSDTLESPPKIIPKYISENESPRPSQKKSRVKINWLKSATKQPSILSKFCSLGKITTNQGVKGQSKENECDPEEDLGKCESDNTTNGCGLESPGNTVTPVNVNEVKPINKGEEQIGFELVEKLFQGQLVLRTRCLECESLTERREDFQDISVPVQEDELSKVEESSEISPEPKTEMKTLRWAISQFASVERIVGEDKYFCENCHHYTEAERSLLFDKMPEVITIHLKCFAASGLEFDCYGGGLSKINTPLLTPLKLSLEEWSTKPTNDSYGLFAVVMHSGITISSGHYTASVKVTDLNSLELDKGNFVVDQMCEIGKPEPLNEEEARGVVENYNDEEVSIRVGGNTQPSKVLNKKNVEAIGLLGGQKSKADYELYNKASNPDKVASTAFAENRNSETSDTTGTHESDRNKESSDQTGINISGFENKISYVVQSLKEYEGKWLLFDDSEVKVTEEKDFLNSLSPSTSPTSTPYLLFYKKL
DNA dC->dU-editing enzyme APOBEC-3G (Homo sapiens), sequence (Q9HC16 whole entry, looked up): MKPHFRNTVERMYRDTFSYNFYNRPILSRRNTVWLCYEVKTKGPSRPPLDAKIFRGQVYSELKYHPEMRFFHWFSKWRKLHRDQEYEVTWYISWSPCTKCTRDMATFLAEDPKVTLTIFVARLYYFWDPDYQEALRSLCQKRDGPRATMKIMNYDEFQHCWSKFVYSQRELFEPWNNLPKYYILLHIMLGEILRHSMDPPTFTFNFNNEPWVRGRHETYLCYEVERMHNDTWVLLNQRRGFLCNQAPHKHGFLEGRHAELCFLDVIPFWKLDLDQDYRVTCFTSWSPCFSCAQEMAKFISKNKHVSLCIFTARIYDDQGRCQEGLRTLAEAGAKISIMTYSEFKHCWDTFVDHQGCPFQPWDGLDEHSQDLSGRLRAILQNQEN
Phospholipid hydroperoxide glutathione peroxidase GPX4 (Homo sapiens), sequence (P36969 whole entry, looked up): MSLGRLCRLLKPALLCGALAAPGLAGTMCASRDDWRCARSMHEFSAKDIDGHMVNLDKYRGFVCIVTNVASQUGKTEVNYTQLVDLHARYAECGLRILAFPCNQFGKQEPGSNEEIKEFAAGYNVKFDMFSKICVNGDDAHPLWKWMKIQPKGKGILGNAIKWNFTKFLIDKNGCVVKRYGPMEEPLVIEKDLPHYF
Cytochrome P450 2D6 (Homo sapiens), sequence (P10635 whole entry, looked up): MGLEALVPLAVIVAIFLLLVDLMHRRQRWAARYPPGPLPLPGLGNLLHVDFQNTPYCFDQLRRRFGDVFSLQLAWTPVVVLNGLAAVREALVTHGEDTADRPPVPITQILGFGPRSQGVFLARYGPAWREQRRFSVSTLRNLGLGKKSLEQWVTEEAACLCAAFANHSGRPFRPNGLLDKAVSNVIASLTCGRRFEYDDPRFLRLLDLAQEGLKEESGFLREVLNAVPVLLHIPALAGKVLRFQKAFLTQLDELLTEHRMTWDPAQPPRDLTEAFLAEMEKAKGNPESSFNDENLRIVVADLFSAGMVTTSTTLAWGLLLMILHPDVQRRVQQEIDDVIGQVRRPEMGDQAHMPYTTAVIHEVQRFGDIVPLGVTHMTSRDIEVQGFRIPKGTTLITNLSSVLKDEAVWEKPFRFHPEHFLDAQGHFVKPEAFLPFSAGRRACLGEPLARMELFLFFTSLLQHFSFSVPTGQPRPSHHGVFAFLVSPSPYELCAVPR
Glutathione peroxidase 1 (Homo sapiens), sequence (P07203 whole entry, looked up): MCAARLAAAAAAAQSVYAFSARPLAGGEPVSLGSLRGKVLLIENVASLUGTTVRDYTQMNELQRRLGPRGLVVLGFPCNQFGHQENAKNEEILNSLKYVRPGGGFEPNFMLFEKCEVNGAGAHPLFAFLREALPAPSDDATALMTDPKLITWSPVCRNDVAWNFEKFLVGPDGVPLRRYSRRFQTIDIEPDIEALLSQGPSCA
N-terminal Xaa-Pro-Lys N-methyltransferase 1 (Homo sapiens), sequence (Q9BV86 whole entry, looked up): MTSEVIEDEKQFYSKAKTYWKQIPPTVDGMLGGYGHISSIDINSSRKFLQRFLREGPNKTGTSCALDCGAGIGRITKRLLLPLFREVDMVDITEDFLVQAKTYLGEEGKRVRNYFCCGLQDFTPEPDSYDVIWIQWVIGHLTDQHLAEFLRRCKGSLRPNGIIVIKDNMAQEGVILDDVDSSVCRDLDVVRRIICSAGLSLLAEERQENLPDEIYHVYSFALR

As to `CC(=O)C1CCC2C3CCC4=CC(=O)CCC4(C)C3CCC12C` (stereo unspecified), the Potency result in test [1], in [2], in test [5] and in [6] was “inactive” throughout. Further, the Potency in test [3] is 20.9 µM (active); in test [4], 18.6 µM (active). For the same compound, the results for the Z-AUC in [7], in [7] (measured here: PEO1 parental Z-AUC) and in [7] (measured here: PEO4 Z-AUC) were -0.653 (inactive), -0.604 and -0.267, respectively.
For `N[C@@H](C(=O)O)c1ccc(C(=O)O)cc1`, the Potency result in [8], in test [11], in test [12] and in test [1] was “inactive” throughout. In addition, the Potency in [9] and in [10] was > 46 µM (inactive) each time. The activity change, negative = inhibition in test [13] (at 57.5 µM (top of the series)) is 5.37% (inactive). The max response stood at 10.8% in test [13] (setting [22]) and 17.4% in test [13] (setting [23]).
For `NC1(C(=O)O)C[C@H](C(=O)O)[C@H](C(=O)O)C1` (stereo partly specified), the Potency entry in [8], in test [11], in [12], in test [16] and in test [1] was “inactive” throughout. Further, the Potency is > 46 µM (inactive) in test [9], > 46 µM (inactive) in [10], 6.31 µM (active) in test [14] and 0.398 µM (active) in test [15]. For the same compound, the activity change, negative = inhibition in test [13] (at 57.5 µM (top of the series)) was 1.98% (inactive). Also, the max response came to 12.8% in [13] (setting [22]) and 14.8% in test [13] (setting [23]).
Turning to `CC(=O)Nc1ccc(OC[C@@H](O)CNC(C)C)cc1`, the activity change, negative = inhibition is 5.39% (inactive) in [17], -18.7% (inactive) in [18], -2.39% (inactive) in test [13] (at 25.7 µM (top of the series)) and -10.4% (inactive) in test [13] (at 57.5 µM (top of the series)). Also, the Potency result in [8], in test [11], in [12], in [21], in [16] and in [1] was “inactive” throughout. Further, the activity, negative = inhibition in test [19] was 9.62% (inactive). Besides, the Potency is > 20.6 µM (inactive) and > 46 µM (inactive) in test [9]; > 20.6 µM (inactive) and > 46 µM (inactive) in test [10]; 3.16 µM (active) in test [20]. The max response in [13] (setting [22]) was -2.07% and -0.999%; in [13] (setting [23]) it was -5.59% and -8.67%.

(Values after PubChem BioAssay (NCATS).)
